From PubChem
Rows were chosen to be rich in hits. Some 9.3% of all compounds tested hit in one or more screens of this group.
Vaccinia mCherry: vaccinia inhibition (mCherry reporter) | Vaccinia virus mCherry reporter infection, fluorescence | Potency, µM (series often up to 36.5 µM), inactives show at the highest dose activity change, negative = inhibition, hits mostly inhibitors | hit rate 0.63% among 310,000 | AID 720579; calls by dose curve; tested in A549 cells; also: potency is read from the fitted curve at half-maximal effect; nearly all actives have a fitted effect of over 35% in size
Sm TGR block: blocks Schistosoma mansoni thioredoxin glutathione reductase; AID 485364; purified TGR, DTNB reduction, TNB absorbance 405 nm; hit rate 3% among 360,000; Potency, µM (top dose mostly 114 µM), without a hit: top-dose activity change, negative = inhibition, hits mostly inhibitors; Q962Y6; also: potency is read from the fitted curve at half-maximal effect; nearly all actives have a fitted effect of over 60% in size
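Kinetic colorimetric format: TGR-catalysed, NADPH-driven DTNB reduction monitored via TNB absorbance. Enzyme dispensed at 20 nM; compound exposure 15 min at room temperature before reaction start.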
HCMV antiviral: blocks human cytomegalovirus replication. HFF cells, HCMV-luciferase reporter, 72 h; hits give low values. hit rate 4.5% among 410,000. activity change, negative = inhibition, % at 57.5 µM; in the data active = activity change below about -60%; inconclusive = no clear call, values can overlap the other calls; inactive = above about -39%
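Two-dose cell screen: HFF monolayers treated with compounds and infected with luciferase-expressing HCMV at 1 PFU/cell, 72 h at 37C, then lysed for luciferase measurement.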
HCV inhibitor: HCV inhibition. Huh7.5.1 HCVcc-Cre infection, luciferase reporter, 44 h. Potency, µM (top dose mostly 41.8 µM), for inactives: at the top dose activity change, negative = inhibition, hits mostly inhibitors. hit rate 3.4% among 340,000. AID 651820; also: potency is read from the fitted curve at half-maximal effect
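Whole-lifecycle infectious HCVcc-Cre system; cells 1,000/well, compound then virus (~0.5 moi) added 4 h after plating, 44 h culture. Luciferase read 15 sec following 15 min substrate incubation, room temp.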
VACV Venus inh: vaccinia inhibition (Venus reporter). hit rate 0.46% among 330,000. Vaccinia virus Venus reporter expression, fluorescence. AID 720580. Potency, µM (doses to about 36.5 µM), inactives show top-dose activity change, negative = inhibition, actives largely listed as inhibitors; calls by dose curve; tested in A549 cells; also: potency is read from the fitted curve at half-maximal effect; nearly all actives have a fitted effect of over 30% in size
FMDV inh: antivirals against foot and mouth disease virus; Potency, µM (highest dose often 57.9 µM), for the others: at the highest dose activity change, negative = inhibition, hits mostly inhibitors; FMDV antiviral cell-based qHTS; AID 1159524; hit rate 1.2% among 410,000; calls by dose curve; tested in HEK293T cells; also: read-out not given here; potency is read from the fitted curve at half-maximal effect; nearly all actives have a fitted effect of over 45% in size
* = called active by the depositor; i = inactive; ? = inconclusive; . = not tested or not shown; ! = a repeat was not active; [ ] = remark or other dose. Unless noted, calls follow the shape of the dose curve; as a rule, active = well fitted curve in the direction sought with a large enough effect; inconclusive = small, poorly fitted or top-dose-only effect, or another doubt; inactive = no such curve, though single readings can be large; an effect the other way counts as inactive or inconclusive. % is scaled to controls: 0 for no effect and ±100 for the full control effect.

SMILES	Vaccinia mCherry	Sm TGR block	HCMV antiviral	HCV inhibitor	VACV Venus inh	FMDV inh
O=C(Nc1cccc(Cl)c1)Nc1ccon1	?	0.0%	14.9	1.0%	-30.0%	10.4%
O=C(N/N=C/c1sc2ccccc2c1O)c1cccc2ccccc12	?	-10.7%	-104.2*	1.78µM*	?	27.7%
CCOc1ccccc1N(CC(=O)NC(C)(C)C)C(=O)Cn1nnc(-c2ccc(C)o2)n1	.	-17.0%	27.3	12.1%	.	-14.8%
COc1ccc(N=C2S/C(=C\c3cc(C)n(C)c3C)C(=O)N2C)cc1	.	50.1µM*	-8.4	11.2µM*	-28.6%	-14.4%
CCN(CC)c1ccc(/C=N/c2sc3c(c2C#N)C2CCN3CC2)c(O)c1	-13.7%	1.1%	.	4.47µM*	109.1%	-3.1%
Cc1ccc([N+](=O)[O-])cc1	i	9.7%	-31.3	7.4%	-6.3%	-0.5%
Oc1cc(NCc2ccc(F)cc2)cc2cccnc12	.	-20.9%	-92.7*	.	.	-1.9%
CC(=O)C1C(c2ccc3ncccc3c2)NC(=O)NC1(O)C(F)(F)F (stereo not given)	-9.0%	?	13.3	8.9%	-9.9%	-16.0%
Cc1ccc(CCNC(=O)C2CCN(S(=O)(=O)c3ccc4c(c3)NC(=O)C(C)S4)CC2)cc1 (stereo not given)	i	-15.5%	?	6.31µM*	-26.9%	31.6µM*
CCC(C)(C)C1CCc2c(sc(NC(=O)c3ccoc3C)c2C(N)=O)C1 (stereo not given)	-4.5%	6.0%	-37.4	9.6%	-10.6%	-14.3%
COc1cc(/C=C2\C[C@H]3[C@@H]4CC=C5C[C@@H](N6CCCC6)CC[C@]5(C)[C@H]4CC[C@]3(C)[C@H]2O)cc(OC)c1OC	-10.0%	.	8.0	7.08µM*	-9.4%	-2.3%
Cc1oc(-c2ccc(C(=O)NCc3ccc(Cl)cc3)cc2)nc1CS(=O)(=O)c1ccccc1	-4.9%	?	-69.1*	.	-29.4%	-26.0%
Nc1ccc(S(=O)(=O)c2ccccc2)nc1	i	2.1%	-4.2	2.8%	-5.5%	3.3%
Oc1ccc(-c2nc3ccc(Cl)cn3c2Nc2ccc(Cl)cc2)cc1	-21.5%	0.1%	?	.	-20.2%	-25.7%
COc1ccc([N+](=O)[O-])cc1NC(=O)Cc1ccc(Cl)cc1	-20.8%	-1.6%	-9.9	8.91µM*	?	?
Cn1cnc([N+](=O)[O-])c1Sc1ccc(Br)cc1	-5.0%	22.4µM*	9.0	?	-5.2%	?
C/C(=N\NC(=S)NCc1ccccc1)c1ccc(Br)cc1	-18.1%	9.6%	378.1	?	-12.0%	-0.8%
COc1ccc(N2CCN(C(=O)C3CCCN3S(=O)(=O)c3cccc4nsnc34)CC2)cc1 (stereo not given)	.	64.2%	.	11.3%	.	-7.7%
CCOc1ccccc1NC(=O)C1CCCN(c2c(CC)c(C)nc3ncnn23)C1 (stereo not given)	-9.1%	6.9%	?	12.6µM*	-13.3%	?
O=C(CC1C(=O)OCC2CCCCN21)Nc1ccccc1C(F)(F)F (stereo not given)	i	?	39.7	12.6%	-17.5%	4.8%
O=C(Cc1n[nH]c(=O)c2ccccc12)OCc1c(Cl)cccc1Cl	?	18.7%	-67.6*	5.3%	20.1%	-1.7%
CC(=O)c1cccc(NC(=O)c2nc(-c3ccccc3)oc2C)c1	i	-6.2%	-4.4	15.8µM*	-4.2%	-23.8%
CCc1ccc(NC(=O)CSc2nc3ccccc3c(=O)n2CCNC(C)=O)cc1	-2.7%	6.6%	-15.5	.	-2.8%	-25.0%
CCOC(=O)c1cc(C#N)c(N2CCN(C(=O)c3cccc(C(F)(F)F)c3)CC2)nc1C(F)(F)F	i	-2.5%	?	8.91µM*	-2.1%	-39.4%
Oc1cc(NCc2ccc(Cl)cc2)cc2cccnc12	.	-13.1%	-39.3	.	.	-10.8%
SMILES	Vaccinia mCherry	Sm TGR block	HCMV antiviral	HCV inhibitor	VACV Venus inh	FMDV inh
O=C(CN1C(=O)C(c2ccc(F)cc2)=NC12CCCCCC2)Nc1ccc(F)c(Cl)c1	i	2.2%	-89.8*	.	-16.1%	?
CN(C)CCCNc1c2c(nc3cc(-c4cccc(F)c4)nn13)CCC2	.	6.4%	169.2	3.8%	.	7.1%
CCOC(=O)COc1nc(-c2ccco2)cc(-c2ccco2)c1C#N	i	31.6µM*	-17.6	-73.8%	-22.5%	-17.5%
CC1CCCCN1C(=S)NC(=O)c1ccccc1 (stereo not given)	-10.3%	-29.4%	-13.7	24.9%	-9.7%	0.5%
Cc1ccc(-c2nnc(N3CCN(c4ccccn4)CC3)c3ccccc23)cc1	11.2µM*	2.9%	-38.1	?	17.8µM*	22.4µM*
COc1ccc(-c2nc(-c3ccc(NC(=O)c4ccncc4)cc3)no2)cc1OC	4.1%	4.2%	.	?	-13.4%	8.91µM*
CC[C@H](C)[C@@H]1NC(=O)[C@@H](CC(C)C)NC(=O)[C@H](C(C)C)NC(=O)[C@H]2CSSC[C@H](NC1=O)C(=O)N2	5.01µM*	.	-106.3*	.	4.47µM*	6.31µM*
Cc1cc(C(=O)CSc2nc3ccccc3c(=O)[nH]2)c(C)n1CC1CCCO1 (stereo not given)	?	-0.4%	?	11.2µM*	-6.7%	?
O=c1[nH]c2ccccc2n1C1CCN(CCCC(c2ccc(F)cc2)c2ccc(F)cc2)CC1	-13.9%	12.5%	?	2µM*!	?	?
CC[n+]1c(/C=C/Nc2ccccc2)sc2ccccc21	-7.1%	-1.8%	-16.0	-0.2%	12.2%	-19.6%
Cc1ccc2[nH]c(=O)c(C(c3nnnn3Cc3ccccc3)N3CCc4ccccc43)cc2c1 (stereo not given)	.	20µM*	8.1	31.6µM*	.	-10.2%
CN1C2CCC1C(C(=O)Oc1ccccc1)C(c1ccc(Cl)cc1)C2 (stereo not given)	.	.	-76.7*	.	.	.
Cc1cc(C)nc(N/N=C/c2cc(C)n(CC(F)(F)F)c2C)n1	.	-6.0%	-74.7*	-0.1%	.	17.5%
CCN(CC)CCOC(=O)c1ccc(N/C=C(/C#N)c2nc(-c3ccc4c(c3)OCO4)cs2)cc1	-8.8%[7.34 µM]	-6.9%	-0.4	10µM*	0.0%[7.34 µM]	-22.4%
CC(=O)C1=C(O)C2(C)c3c(O)c(C)c(O)c(C(C)=O)c3OC2CC1=O (stereo not given)	?	.	?	.	?	10µM*
CCOC(=O)N1CCN(C(=O)c2ccc(Cl)nc2)CC1	-12.3%	13.4%	-22.8	2.2%	10.3%	-15.2%
COC(=O)CCC(=O)NC(=S)Nc1ccc(S(=O)(=O)Nc2cc(OC)nc(OC)n2)cc1	-14.5%	-19.3%	-25.8	6.8%	-10.0%	108.4%
O=C(Nc1cccc(S(=O)(=O)N2CCCC2)c1)c1ccc2c(=O)n3c(nc2c1)CCCCC3	?	2.6%	-66.4*	2.82µM*	?	12.6µM*
